Experimental data from PubChem BioAssay.
Values without a mark were called inactive. The rule behind the calls is not given here.

Each molecule was assayed against Pantothenate synthetase (Mycobacterium tuberculosis (strain ATCC 25618 / H37Rv)) (UniProt P9WIL5) (assay: Recombinant Mtb pantothenate synthetase (PanC) inhibitors, coupled enzyme, confirmatory (AID 375;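 note: 0% = full reaction with vehicle and 100% = no enzyme background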)). Conditions: coupled enzyme assay; at 10 µM, hits give high values.
Pantothenate synthetase (Mycobacterium tuberculosis (strain ATCC 25618 / H37Rv)), sequence (P9WIL5 whole entry, looked up): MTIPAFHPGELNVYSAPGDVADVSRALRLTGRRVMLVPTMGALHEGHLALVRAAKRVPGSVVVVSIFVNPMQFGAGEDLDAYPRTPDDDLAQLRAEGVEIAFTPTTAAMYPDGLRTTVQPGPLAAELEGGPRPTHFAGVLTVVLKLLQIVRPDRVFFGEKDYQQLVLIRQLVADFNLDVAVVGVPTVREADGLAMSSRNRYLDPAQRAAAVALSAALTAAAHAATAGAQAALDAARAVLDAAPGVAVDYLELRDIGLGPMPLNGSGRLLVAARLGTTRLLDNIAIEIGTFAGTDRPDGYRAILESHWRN

`CCCn1cc(SCC(N)=O)c2ccccc21` and `N#CCC(=O)N1CCn2c1nc1ccccc12` are the same in inhibition: 0% for the first, 0% for the second.

`Cc1occc1C(=O)N1CCN(Cc2ccccc2)CC1` and `CC(=O)c1c(C)[nH]c(C(=O)N2CCN(C(=O)c3ccco3)CC2)c1C` are the same in inhibition: 0% for the first, 0% for the second.

Going from `Cc1cc(Oc2ccc(Cl)cc2)nc(-c2ccccc2O)n1` to `c1ccc2c(c1)ccc1nnc(-c3ccc4c(c3)OCO4)n12`, the inhibition falls from 7% to 2%.

First: CCN(CC)CCCN1C(=O)C(=O)/C(=C(/O)c2ccccc2)C1c1ccccn1 (stereo not given)
Second: COc1ccc(/C(O)=C2/C(=O)C(=O)N(CCCN(C)C)C2c2ccc(Cl)cc2)cc1OC (stereo not given)
The inhibition of the first is lower: 0% for the first, 3% for the second.

Going from `Cc1cc(C)c(C(=O)Nc2ccc(S(=O)(=O)Nc3onc(C)c3C)cc2)c(C)c1` to `CCn1cc(C(=O)NCc2ccccc2OC)c(=O)c2cc(S(=O)(=O)N(C)C)ccc21`, the inhibition falls from 8% to 0%.

Compared with `O=C(CSc1ncc(-c2ccc(F)cc2)[nH]1)N1CCCCC1`, `COC(=O)c1ccccc1NC(=O)CSc1nnnn1C1CCCCC1` is higher in inhibition: 0% for the first, 6% for the second.

First: CC(=O)Nc1cccc(NC(=O)CSc2nn3c(=O)c(C)nnc3s2)c1
Second: Cc1ccc(F)cc1NC(=O)Cc1nn(C)c(=O)c2ccccc12
The inhibition of the first is higher: 2% for the first, 1% for the second.

Compared with `CCOC(=O)c1cc2sc(C)cc2n1CC(=O)NCc1ccc(F)cc1`, `COC(=O)c1[nH]c2cccc(C)c2c1NC(=O)CN1CCCc2ccccc21` is lower in inhibition: 2% for the first, 1% for the second.

First: CC(C)OC(=O)c1cc(=O)[nH]c2ccccc12
Second: CCc1cc2c(=O)c(-c3nc4ccccc4[nH]3)coc2c(CN2CCC(C)CC2)c1O
The inhibition of the first is lower: 0% for the first, 4% for the second.

`Cc1ccc2nc3c(cc2c1)CN(Cc1ccco1)C(=NCC1CCCO1)S3` (stereo not given) and `O=c1[nH]c2cccnc2n1Cc1ccco1` are the same in inhibition: 0% for the first, 0% for the second.

Going from `CC(C)CCNC(=O)C1CCN(C(=O)N(C)C)CC1` to `CCN(CCNC(=O)C1CCN(S(C)(=O)=O)CC1)c1ccccc1`, the inhibition rises from 0% to 6%.

Going from `CCc1nnc(NC(=O)CN2CCN(c3ccccc3OC)CC2)s1` to `CCSc1nnc(NC(=O)c2csc(C)c2)s1`, the inhibition falls from 4% to 1%.

Compared with `CCOC(=O)NC1(NCc2ccccc2)Oc2ccccc2O1`, `O=C(Nc1ccc2c(c1)OCCO2)c1ccco1` is higher in inhibition: 0% for the first, 5% for the second.

Going from `O=C(O)c1ccc(-n2nc(C(F)(F)F)c3c2-c2ccoc2CC3)cc1` to `CCC1CCCCN1S(=O)(=O)c1ccc(C(=O)Nc2nnc(-c3cccs3)o2)cc1` (stereo not given), the inhibition rises from 0% to 2%.

First: COC(=O)C1=C(C)NC(C)=C(C(=O)OC)C1C1CC=CCC1 (stereo not given)
Second: Cc1cccc(C)c1NC(=O)C1CCCCN1C (stereo not given)
The inhibition of the first is higher: 3% for the first, 0% for the second.

Going from `CCN(CC)CC#CCOC(=O)C(O)(c1ccccc1)C1CCCCC1` (stereo not given) to `O=C(c1sc2ccccc2c1Cl)N(Cc1cccs1)C1CCS(=O)(=O)C1` (stereo not given), the inhibition falls from 1% to 0%.

`Cc1nnc(SCc2cn3ccsc3n2)n(N)c1=O` and `Cc1ccc2nc(NCCCN3CCOCC3)c(C=NCCCN3CCOCC3)c(=O)n2c1` are the same in inhibition: 0% for the first, 0% for the second.

`O=C1CCCC2=C1C(c1ccc(Br)cc1)c1c([nH]c(=S)[nH]c1=O)N2` (stereo not given) and `O=C(Nc1ccc(F)cc1)N(Cc1ccco1)Cc1cc2cc3c(cc2[nH]c1=O)OCO3` are the same in inhibition: 0% for the first, 0% for the second.

Going from `COc1cc(S(=O)(=O)N2CCOCC2)ccc1NC(=O)COC(=O)C12CC3CC(CC(C3)C1)C2` to `CCC(=O)N1CCc2cc(Br)cc(S(=O)(=O)CCC(=O)NCC3CCCO3)c21` (stereo not given), the inhibition falls from 1% to 0%.

`O=C(Nc1ccc2snnc2c1)N1CCSCC1` and `CC(C)(C#N)Nn1cnnc1` are the same in inhibition: 0% for the first, 0% for the second.
